Measured values reported in PubChem BioAssay (NCI).
This is part of a sample that, as a whole, favours compounds with a hit. Of some 83,000 tested, about 20% had one in any assay.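 Results are percent growth after 48 hours of single-concentration exposure. 100 means growth as in untreated cells, lower positive values show inhibition; negative values down to -100 show cell death.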 Values without a mark were called inactive. Calls of active or inactive are those of the source. How the source made its calls: active means growth percent below 10; inactive means the rest.

System: IGROV1 ovarian
Test: NCI-60 one-dose screen, 48 h (100 = growth as untreated, 0 = no growth, -100 = all killed)
Details: 10 µM unless noted

Row | SMILES | growth
1 | O=C(N/N=C/c1ccccc1Cl)c1cccc2ccccc12 | 106%
2 | NC(N)=Nc1ccc(/C=C2\C=Cc3ccccc32)cc1 | 51.2%
3 | C/C=C(/C)C(=O)OC1C=C(CO)C(=O)C(OC(=O)C(C)(O)C(C)Cl)C1C(C)C (stereo not given) | -29.7% (active)
4 | CN1CCN(Cc2ccc(NC(=O)c3ccc(C#Cc4c(N)ncc5ccc(F)cc45)cc3)cc2C(F)(F)F)CC1 | -50.6% (active)
5 | CCCCCCCCC(=O)Nc1ccc(O)cc1 | 93.7%
6 | COc1ccc(-c2cc(C#N)c(NNC(C)=O)[nH]2)cc1 | 101%
7 | COc1cc(-c2nc(/C=C3/C(=O)Nc4ccccc43)c3ccccn23)cc(OC)c1OC | 51.6%
8 | Nc1cc2c(cc1Br)[nH]c(=O)c1ccccc12 | 19%
9 | COc1ccc(C(=O)CN2C(=O)NC(c3ccccc3)(c3ccccc3)C2=O)cc1 | 115%
10 | CC[C@@H](C)/C=C(C)/C=C/C(=O)c1c(O)c(-c2ccc(OC(=O)[C@@]34CC[C@@](C)(C(=O)O3)C4(C)C)cc2)cn(O)c1=O | -18.6% (active)
11 | COc1ccc2c(N)ncc(C#Cc3cc(C(=O)Nc4ccc(CN5CCN(C)CC5)c(C(F)(F)F)c4)cnc3C)c2c1 | -71.6% (active)
12 | COc1cc2c(cc1OC)C(Cc1cc(OC)c(OC)cc1[N+](=O)[O-])=NCC2 | 98.1%
13 | Cc1ccc(C(=O)C(Br)C(Br)c2ccccc2)cc1 (stereo not given) | 62.5%
14 | Br/C(=N\Nc1nn[nH]n1)c1ccccc1 | 111%
15 | O=C(Nc1cccc(Cn2c(=O)[nH]c3ccc(Oc4ncccn4)cc3c2=O)c1)c1cccc(F)c1 | 78.2%
